Laboratory results reported in article PMC7862700, “An all-to-all approach to the identification of sequence-specific readers for epigenetic DNA modifications on cytosine”.

Tests used:
Experiment in all cases: DAPPL (digital affinity profiling via proximity ligation, sequencing); 10 mM Tris-HCl pH 7.5, 50 mM NaCl, 1 mM DTT, 4% glycerol, room temperature, 30 min; GST-TFs on glutathione beads, 16-mer random dsDNA library, 0.1% formaldehyde crosslink after washing; high values mean tight binding
FLI1 = molecular target: T1, FLI1 (Homo sapiens, UniProt Q01543 1-452); details: protein: recombinant; tags: N-terminal GST; dsDNA, one strand shown
T1 sequence: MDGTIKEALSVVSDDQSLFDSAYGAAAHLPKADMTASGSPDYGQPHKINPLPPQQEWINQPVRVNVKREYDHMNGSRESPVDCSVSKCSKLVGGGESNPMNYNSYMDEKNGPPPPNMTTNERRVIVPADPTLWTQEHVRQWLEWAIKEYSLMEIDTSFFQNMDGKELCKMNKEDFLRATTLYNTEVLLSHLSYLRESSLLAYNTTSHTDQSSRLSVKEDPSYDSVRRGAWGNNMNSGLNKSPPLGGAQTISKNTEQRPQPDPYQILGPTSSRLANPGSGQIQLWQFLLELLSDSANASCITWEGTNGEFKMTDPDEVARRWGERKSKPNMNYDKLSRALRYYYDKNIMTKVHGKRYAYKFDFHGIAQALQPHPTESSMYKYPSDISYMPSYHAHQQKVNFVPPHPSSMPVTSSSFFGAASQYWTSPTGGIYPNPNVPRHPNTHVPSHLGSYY
Outline: (§1)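 Each value of binding signal is a hexamer's read frequency for a factor divided by the same hexamer's frequency in the tag-only sample. Barcoded, bead-captured GST fusions of human transcription factors made in yeast were pooled with that sample and incubated with 200 nmole of a random double-stranded 16-mer DNA library in Tris/NaCl/DTT/glycerol buffer at room temperature for 30 min. Washing, 0.1% formaldehyde crosslinking, proximity ligation, PCR and Illumina NextSeq500 sequencing followed.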

ELK1 = molecular target: T2, ELK1 (Homo sapiens, UniProt P19419 1-428); details: protein: recombinant; tags: N-terminal GST; dsDNA, one strand shown
T2 sequence: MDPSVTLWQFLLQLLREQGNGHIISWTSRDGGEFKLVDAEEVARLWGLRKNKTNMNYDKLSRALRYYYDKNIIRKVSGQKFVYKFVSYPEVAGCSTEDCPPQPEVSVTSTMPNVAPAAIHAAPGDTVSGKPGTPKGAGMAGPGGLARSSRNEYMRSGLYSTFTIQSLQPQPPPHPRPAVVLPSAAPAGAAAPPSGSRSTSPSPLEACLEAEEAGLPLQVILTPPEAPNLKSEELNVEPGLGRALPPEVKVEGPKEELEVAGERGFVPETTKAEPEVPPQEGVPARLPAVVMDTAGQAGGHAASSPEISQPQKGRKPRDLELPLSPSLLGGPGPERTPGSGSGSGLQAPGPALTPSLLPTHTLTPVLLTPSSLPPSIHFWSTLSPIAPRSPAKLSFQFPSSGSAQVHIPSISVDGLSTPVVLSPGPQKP
Outline: as §1

GABPA = molecular target: T3, GABPA (Homo sapiens, UniProt Q06546 1-454); details: protein: recombinant; tags: N-terminal GST; dsDNA, one strand shown
T3 sequence: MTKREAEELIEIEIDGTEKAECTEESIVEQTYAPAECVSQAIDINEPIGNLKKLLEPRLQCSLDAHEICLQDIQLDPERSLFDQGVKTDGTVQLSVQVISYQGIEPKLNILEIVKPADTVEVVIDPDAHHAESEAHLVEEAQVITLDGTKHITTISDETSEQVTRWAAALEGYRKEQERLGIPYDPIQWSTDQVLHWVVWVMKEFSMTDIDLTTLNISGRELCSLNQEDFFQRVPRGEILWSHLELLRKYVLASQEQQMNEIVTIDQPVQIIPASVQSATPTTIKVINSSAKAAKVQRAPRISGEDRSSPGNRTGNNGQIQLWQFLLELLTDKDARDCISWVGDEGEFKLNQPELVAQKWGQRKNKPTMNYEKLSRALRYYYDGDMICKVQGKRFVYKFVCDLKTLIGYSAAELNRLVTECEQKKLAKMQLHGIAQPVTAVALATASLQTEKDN
Outline: as §1

ERG = molecular target: T4, ERG (Homo sapiens, UniProt P11308 1-479); details: protein: recombinant; tags: N-terminal GST; dsDNA, one strand shown
T4 sequence: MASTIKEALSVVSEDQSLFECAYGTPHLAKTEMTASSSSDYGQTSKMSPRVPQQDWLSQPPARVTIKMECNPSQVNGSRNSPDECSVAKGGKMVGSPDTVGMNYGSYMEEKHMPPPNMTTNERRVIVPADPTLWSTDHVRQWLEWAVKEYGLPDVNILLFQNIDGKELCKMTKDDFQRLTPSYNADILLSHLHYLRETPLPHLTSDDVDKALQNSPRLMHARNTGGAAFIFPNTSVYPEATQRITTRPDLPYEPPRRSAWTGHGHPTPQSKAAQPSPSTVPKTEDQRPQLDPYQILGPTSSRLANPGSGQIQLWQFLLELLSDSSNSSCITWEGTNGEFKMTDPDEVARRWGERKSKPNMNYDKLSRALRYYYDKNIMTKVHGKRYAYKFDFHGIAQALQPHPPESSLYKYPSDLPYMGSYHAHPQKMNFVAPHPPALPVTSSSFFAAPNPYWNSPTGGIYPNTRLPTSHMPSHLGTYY
Outline: as §1

ELF1 = ELF1 (Homo sapiens, UniProt P32519 1-619); details: protein: recombinant; tags: N-terminal GST; dsDNA, one strand shown
ELF1, sequence (P32519 whole entry): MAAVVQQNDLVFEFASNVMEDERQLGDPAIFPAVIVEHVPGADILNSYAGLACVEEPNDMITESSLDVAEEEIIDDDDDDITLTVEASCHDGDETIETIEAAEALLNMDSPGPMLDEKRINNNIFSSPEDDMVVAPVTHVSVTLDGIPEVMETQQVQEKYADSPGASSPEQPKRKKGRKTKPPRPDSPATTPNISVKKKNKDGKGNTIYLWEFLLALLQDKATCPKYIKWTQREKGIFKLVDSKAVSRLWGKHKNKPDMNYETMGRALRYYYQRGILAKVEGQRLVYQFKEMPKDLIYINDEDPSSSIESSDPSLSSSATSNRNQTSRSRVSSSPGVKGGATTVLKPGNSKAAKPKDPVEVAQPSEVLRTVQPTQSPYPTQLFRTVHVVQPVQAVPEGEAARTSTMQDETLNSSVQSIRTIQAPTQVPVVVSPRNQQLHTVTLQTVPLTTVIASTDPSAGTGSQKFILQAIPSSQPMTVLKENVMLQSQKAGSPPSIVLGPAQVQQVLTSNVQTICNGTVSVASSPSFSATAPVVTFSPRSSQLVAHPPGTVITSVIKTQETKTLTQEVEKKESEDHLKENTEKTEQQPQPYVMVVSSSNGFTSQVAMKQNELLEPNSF
Outline: as §1

EHF = molecular target: T5, EHF (Homo sapiens, UniProt Q9NZC4 1-300); details: protein: recombinant; tags: N-terminal GST; dsDNA, one strand shown
T5 sequence: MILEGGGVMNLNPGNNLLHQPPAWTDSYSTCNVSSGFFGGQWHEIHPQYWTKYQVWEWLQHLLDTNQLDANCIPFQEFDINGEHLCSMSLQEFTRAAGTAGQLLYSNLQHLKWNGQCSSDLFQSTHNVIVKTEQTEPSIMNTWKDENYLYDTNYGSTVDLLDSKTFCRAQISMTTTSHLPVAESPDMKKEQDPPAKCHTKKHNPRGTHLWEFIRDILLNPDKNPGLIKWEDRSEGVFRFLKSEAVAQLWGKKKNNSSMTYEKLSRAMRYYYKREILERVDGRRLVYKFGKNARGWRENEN
Outline: as §1

SPI1 = SPI1 (Homo sapiens, UniProt P17947 1-270); details: protein: recombinant; tags: N-terminal GST; dsDNA, one strand shown
Outline: as §1

SPIB = SPIB (Homo sapiens, UniProt Q01892 1-262); details: protein: recombinant; tags: N-terminal GST; dsDNA, one strand shown
SPIB, sequence (Q01892 whole entry): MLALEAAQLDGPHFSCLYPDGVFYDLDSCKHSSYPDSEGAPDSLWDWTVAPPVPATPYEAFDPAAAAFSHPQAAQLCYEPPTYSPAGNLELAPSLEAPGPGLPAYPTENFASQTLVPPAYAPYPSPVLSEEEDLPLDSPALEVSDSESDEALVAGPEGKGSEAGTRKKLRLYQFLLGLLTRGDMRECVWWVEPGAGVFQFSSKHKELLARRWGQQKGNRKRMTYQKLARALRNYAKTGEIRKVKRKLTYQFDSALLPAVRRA
Outline: as §1

ELK3 = molecular target: T6, ELK3 (Homo sapiens, UniProt P41970 1-407); details: protein: recombinant; tags: N-terminal GST; dsDNA, one strand shown
T6 sequence: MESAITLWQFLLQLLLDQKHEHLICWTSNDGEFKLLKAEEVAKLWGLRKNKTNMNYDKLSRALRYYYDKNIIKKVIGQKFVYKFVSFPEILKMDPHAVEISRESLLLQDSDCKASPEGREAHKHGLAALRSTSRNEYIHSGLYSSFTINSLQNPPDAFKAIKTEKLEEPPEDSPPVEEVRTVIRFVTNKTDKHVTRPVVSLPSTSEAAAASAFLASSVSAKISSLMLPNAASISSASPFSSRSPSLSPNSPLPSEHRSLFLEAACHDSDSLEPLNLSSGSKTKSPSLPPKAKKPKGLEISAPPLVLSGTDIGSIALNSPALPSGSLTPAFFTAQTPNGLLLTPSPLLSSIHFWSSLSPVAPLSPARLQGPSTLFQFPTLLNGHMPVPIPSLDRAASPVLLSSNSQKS
Outline: as §1

FEV = molecular target: T7, FEV (Homo sapiens, UniProt Q99581 1-238); details: protein: recombinant; tags: N-terminal GST; dsDNA, one strand shown
T7 sequence: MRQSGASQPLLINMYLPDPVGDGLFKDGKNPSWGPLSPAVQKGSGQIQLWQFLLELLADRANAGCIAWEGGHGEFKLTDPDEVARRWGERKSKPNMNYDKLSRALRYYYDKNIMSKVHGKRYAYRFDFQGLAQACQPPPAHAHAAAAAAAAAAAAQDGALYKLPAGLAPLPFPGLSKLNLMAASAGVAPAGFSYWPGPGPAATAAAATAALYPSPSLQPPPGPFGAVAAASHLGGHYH
Outline: as §1

ETV5 = ETV5 (Homo sapiens, UniProt P41161 1-510); details: protein: recombinant; tags: N-terminal GST; dsDNA, one strand shown
ETV5, sequence (P41161 whole entry): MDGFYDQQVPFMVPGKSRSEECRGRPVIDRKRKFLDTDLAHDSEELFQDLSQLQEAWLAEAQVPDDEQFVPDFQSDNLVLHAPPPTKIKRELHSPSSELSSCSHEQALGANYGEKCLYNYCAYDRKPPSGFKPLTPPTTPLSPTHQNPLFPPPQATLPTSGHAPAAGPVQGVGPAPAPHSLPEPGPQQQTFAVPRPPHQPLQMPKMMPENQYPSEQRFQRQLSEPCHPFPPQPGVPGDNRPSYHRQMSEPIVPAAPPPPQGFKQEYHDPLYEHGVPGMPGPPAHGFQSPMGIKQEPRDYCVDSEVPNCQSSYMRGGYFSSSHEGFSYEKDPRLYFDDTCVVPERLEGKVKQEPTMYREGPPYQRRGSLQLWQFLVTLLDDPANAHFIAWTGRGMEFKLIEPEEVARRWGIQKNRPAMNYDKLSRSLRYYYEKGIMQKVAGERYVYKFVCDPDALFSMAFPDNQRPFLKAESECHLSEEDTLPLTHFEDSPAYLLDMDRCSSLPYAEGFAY
Outline: as §1

HSF1 = HSF1 (Homo sapiens, UniProt Q00613 1-529); details: protein: recombinant; tags: N-terminal GST; chain copies: 3; dsDNA, one strand shown
HSF1, sequence (Q00613 whole entry): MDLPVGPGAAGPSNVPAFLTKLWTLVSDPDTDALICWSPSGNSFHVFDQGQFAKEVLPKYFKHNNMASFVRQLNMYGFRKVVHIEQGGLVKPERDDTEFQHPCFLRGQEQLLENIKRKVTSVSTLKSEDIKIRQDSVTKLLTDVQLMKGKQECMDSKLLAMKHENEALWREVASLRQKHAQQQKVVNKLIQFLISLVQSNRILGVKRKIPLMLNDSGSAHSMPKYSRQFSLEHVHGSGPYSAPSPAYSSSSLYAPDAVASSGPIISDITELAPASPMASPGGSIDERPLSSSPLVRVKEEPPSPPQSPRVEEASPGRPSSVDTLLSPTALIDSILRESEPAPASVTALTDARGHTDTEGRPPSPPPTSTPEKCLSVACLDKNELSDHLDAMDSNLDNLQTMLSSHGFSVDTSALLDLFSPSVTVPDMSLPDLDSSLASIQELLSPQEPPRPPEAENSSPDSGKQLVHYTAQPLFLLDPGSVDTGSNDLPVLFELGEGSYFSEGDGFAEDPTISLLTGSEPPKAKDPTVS
Outline: as §1

SPIC = molecular target: T8, SPIC (Homo sapiens, UniProt Q8N5J4 1-248); details: protein: recombinant; tags: N-terminal GST; dsDNA, one strand shown
T8 sequence: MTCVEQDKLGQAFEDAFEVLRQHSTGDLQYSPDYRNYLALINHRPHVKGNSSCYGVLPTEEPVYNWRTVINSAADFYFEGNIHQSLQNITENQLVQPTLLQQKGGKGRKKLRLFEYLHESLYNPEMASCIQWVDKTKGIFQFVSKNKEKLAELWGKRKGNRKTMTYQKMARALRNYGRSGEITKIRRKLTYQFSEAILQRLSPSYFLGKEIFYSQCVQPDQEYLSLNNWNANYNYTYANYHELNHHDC
Outline: as §1

ELF4 = ELF4 (Homo sapiens, UniProt Q99607 1-663); details: protein: recombinant; tags: N-terminal GST; dsDNA, one strand shown
ELF4, sequence (Q99607 whole entry): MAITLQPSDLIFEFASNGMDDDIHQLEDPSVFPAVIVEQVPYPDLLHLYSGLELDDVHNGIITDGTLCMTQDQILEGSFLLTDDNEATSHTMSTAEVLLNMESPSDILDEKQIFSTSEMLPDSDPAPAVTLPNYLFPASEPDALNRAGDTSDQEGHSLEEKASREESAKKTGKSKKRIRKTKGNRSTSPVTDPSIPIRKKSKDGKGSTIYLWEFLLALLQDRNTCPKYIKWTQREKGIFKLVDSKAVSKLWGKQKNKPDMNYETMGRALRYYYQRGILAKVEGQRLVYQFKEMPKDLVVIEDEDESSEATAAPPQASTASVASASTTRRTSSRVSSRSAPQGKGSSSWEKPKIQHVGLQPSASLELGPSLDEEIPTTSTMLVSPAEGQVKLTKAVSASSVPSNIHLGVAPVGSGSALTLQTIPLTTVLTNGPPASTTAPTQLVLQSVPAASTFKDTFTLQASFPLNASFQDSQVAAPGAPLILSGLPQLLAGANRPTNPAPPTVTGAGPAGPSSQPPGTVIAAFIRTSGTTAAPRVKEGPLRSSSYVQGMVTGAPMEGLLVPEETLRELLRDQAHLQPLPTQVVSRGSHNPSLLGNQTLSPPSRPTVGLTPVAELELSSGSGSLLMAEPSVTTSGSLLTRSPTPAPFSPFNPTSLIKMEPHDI
Outline: as §1

ELK4 = molecular target: T9, ELK4 (Homo sapiens, UniProt P28324-2 1-405); details: protein: recombinant; tags: N-terminal GST; dsDNA, one strand shown
T9 sequence: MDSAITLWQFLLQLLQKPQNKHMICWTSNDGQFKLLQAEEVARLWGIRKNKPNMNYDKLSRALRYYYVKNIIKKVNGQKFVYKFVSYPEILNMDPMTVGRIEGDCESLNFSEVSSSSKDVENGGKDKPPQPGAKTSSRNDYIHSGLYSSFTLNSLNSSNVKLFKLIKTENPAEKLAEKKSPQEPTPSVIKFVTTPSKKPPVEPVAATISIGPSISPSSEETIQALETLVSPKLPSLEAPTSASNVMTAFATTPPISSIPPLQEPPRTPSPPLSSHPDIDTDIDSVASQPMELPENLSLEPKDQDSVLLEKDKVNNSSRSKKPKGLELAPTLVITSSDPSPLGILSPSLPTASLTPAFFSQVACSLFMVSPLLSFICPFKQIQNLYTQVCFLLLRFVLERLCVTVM
Outline: as §1

ETV2 = molecular target: T10, ETV2 (Homo sapiens, UniProt O00321 1-342); details: protein: recombinant; tags: N-terminal GST; dsDNA, one strand shown
T10 sequence: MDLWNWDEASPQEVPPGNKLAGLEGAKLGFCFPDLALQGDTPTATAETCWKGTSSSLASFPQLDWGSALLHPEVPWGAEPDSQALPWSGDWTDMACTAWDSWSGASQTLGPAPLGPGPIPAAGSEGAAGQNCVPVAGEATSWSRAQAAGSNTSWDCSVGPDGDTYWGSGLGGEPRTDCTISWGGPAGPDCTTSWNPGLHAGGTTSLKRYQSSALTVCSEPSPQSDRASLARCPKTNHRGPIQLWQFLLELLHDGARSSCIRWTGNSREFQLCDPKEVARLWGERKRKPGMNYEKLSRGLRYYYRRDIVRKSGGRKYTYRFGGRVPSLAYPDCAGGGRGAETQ
Outline: as §1

ELF3 = molecular target: T11, ELF3 (Homo sapiens, UniProt P78545 1-371); details: protein: recombinant; tags: N-terminal GST; dsDNA, one strand shown
T11 sequence: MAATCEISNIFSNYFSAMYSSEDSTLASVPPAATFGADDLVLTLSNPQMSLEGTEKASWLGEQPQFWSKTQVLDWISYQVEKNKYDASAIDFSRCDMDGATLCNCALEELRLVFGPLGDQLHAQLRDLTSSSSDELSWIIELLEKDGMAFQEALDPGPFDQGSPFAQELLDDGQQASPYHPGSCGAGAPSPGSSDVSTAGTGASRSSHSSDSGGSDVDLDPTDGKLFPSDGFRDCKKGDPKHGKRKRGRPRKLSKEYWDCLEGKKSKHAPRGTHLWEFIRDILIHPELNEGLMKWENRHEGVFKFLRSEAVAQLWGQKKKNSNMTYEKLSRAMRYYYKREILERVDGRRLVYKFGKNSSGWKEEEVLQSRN
Outline: as §1

CRX = CRX (Homo sapiens, UniProt O43186 1-299); details: protein: recombinant; tags: N-terminal GST; dsDNA, one strand shown
CRX, sequence (O43186 whole entry): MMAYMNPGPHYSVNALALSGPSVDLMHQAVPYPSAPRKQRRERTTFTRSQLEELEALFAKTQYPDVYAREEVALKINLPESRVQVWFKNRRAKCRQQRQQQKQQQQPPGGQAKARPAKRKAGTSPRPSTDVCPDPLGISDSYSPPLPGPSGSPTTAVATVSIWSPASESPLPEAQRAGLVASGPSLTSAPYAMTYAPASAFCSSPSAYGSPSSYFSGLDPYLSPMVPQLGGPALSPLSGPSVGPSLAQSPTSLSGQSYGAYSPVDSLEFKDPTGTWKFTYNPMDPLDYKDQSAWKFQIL
Outline: as §1

ETV1 = ETV1 (Homo sapiens, UniProt P50549 1-477); details: protein: recombinant; tags: N-terminal GST; dsDNA, one strand shown
ETV1, sequence (P50549 whole entry): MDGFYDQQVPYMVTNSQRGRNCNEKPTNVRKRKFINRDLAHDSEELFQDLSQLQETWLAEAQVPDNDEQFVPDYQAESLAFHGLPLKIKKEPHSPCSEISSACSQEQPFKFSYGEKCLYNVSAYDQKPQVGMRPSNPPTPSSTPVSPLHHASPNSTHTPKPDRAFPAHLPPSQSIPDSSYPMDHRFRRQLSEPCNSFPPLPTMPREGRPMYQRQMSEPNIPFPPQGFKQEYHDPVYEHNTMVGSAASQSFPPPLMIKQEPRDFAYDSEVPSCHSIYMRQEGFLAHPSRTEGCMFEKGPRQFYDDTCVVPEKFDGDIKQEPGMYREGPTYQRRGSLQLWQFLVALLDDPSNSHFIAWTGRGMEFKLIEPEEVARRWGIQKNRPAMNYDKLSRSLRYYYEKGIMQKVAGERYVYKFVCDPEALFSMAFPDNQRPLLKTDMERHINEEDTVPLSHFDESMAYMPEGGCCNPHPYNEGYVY
Outline: as §1

ACGCCT
binding signal (FLI1): 1.16 fold enrichment (6-mer frequency, TF over GST control) | binding signal (ELK1): 1.24 fold enrichment (6-mer frequency, TF over GST control) | binding signal (GABPA): 1.21 fold enrichment (6-mer frequency, TF over GST control) | binding signal (ERG): 1.2 fold enrichment (6-mer frequency, TF over GST control) | binding signal (ELF1): 1.29 fold enrichment (6-mer frequency, TF over GST control) | binding signal (EHF): 1.12 fold enrichment (6-mer frequency, TF over GST control) | binding signal (SPI1): 1.14 fold enrichment (6-mer frequency, TF over GST control) | binding signal (SPIB): 1.2 fold enrichment (6-mer frequency, TF over GST control) | binding signal (ELK3): 1.21 fold enrichment (6-mer frequency, TF over GST control) | binding signal (FEV): 1.17 fold enrichment (6-mer frequency, TF over GST control) | binding signal (ETV5): 1.2 fold enrichment (6-mer frequency, TF over GST control) | binding signal (HSF1): 1.15 fold enrichment (6-mer frequency, TF over GST control) | binding signal (SPIC): 1.25 fold enrichment (6-mer frequency, TF over GST control) | binding signal (ELF4): 1.21 fold enrichment (6-mer frequency, TF over GST control) | binding signal (ELK4): 1.09 fold enrichment (6-mer frequency, TF over GST control) | binding signal (ETV2): 1.29 fold enrichment (6-mer frequency, TF over GST control) | binding signal (ELF3): 1.12 fold enrichment (6-mer frequency, TF over GST control) | binding signal (CRX): 1.08 fold enrichment (6-mer frequency, TF over GST control) | binding signal (ETV1): 1.05 fold enrichment (6-mer frequency, TF over GST control)
